High-throughput results from PubChem.
In the library only some 3.5% were active in any assay of this set; here they are far more common.
TEAD-YAP block: TEAD-YAP interaction inhibition; HEK-TIYL cells, TEAD-Gal4/YAP UAS-luciferase luminescence; inhibition, % at 9.12 µM; actives 1.4% (n = 640,000); AID 1259422; in the data active means inhibition above about 32%
FBW7 activator: human FBW7 E3 ligase activation, primary screen. AlphaScreen FBW7–phospho-cyclin E peptide binding, activator screen. Q969H0. normalized activity (activation), % at 26.1 µM. AID 1259310. actives 0.13% (n = 650,000); in the data active means normalized activity above about 1.9%;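 further: purified mutant Fbw7 with reduced substrate affinity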
Target sequence (Q969H0 whole entry, looked up): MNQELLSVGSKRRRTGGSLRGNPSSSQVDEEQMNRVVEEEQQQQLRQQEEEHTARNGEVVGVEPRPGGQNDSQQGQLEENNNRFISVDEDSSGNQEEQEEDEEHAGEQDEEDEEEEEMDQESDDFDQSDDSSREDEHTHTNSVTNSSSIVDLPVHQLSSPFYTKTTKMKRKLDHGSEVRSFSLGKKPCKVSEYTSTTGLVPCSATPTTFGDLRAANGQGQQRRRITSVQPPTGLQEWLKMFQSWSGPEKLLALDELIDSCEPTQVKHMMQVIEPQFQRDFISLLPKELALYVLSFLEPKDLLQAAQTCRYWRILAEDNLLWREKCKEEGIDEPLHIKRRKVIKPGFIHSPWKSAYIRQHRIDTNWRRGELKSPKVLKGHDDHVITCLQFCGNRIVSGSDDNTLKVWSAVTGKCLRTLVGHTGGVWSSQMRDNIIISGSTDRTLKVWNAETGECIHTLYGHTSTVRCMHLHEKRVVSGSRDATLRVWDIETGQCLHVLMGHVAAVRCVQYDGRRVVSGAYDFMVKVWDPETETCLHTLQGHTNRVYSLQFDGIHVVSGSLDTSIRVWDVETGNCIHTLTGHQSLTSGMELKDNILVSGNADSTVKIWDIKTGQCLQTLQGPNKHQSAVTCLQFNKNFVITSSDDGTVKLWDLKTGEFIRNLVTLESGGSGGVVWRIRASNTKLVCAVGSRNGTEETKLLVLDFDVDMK
GPR151 ag: activates the human receptor GPR151; PathHunter beta-arrestin GPR151 cells, luminescence; activation, % at 11.2 µM; actives 1% (n = 650,000); AID 1508602; in the data active means activation above about 4.9%
MITF inh: inhibitors of human MITF | AlphaScreen MITF homodimerization, bead proximity signal | inhibition, % at 2.6 µM | actives 0.91% (n = 650,000); in the data active means inhibition above about 50%
MITF inh conf: human MITF inhibition, confirmation; shares compounds with MITF inh; AlphaScreen MITF homodimerization, biotin/His-MITF beads; inhibition, % at 2.6 µM; actives 16% (n = 4,700);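 active means inhibition above a cutoff derived from the DMSO control wells, cut at about 28% in these data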;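 further: inhibitors lower the bead chemiluminescence by keeping MITF from dimerizing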
AS interf ctr: counter-screen: compounds optically interfering with AlphaScreen. shares compounds with MITF inh. LysRS AlphaScreen counterscreen, signal interference, triplicate. inhibition, % at 2.6 µM. actives 7.6% (n = 4,700);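 active means inhibition above a cutoff derived from the DMSO control wells, cut at about 30% in these data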
A number is an active result; . = inactive; / = no result shown.

SMILES	TEAD-YAP block	FBW7 activator	GPR151 ag	MITF inh	MITF inh conf	AS interf ctr
CCOc1ncccc1C(=O)Nc1ccc2c(C)cc(=O)oc2c1	.	.	.	.	/	/
COCCCNC(=O)c1cc2c(=O)n(C)c3ccccc3c2n1C	.	.	.	.	/	/
CCOc1cc(/C=N/Nc2nnc3c(n2)[nH]c2ccc(C)cc23)ccc1O	.	.	.	.	/	/
CCOC(=O)c1ccoc1CN1CCN(C/C=C/c2ccccc2)CC1	.	.	.	78.6	.	.
Cc1ccccc1N1OC2C(=O)N(c3ccccc3)C(=O)C2C1c1cccs1 (stereo not given)	.	.	.	.	/	/
O=S(=O)(Nc1ccccn1)c1ccc(N=Cc2ccc3c(c2)OCO3)cc1	.	.	.	74.3	.	.
CC(C)CNC(=O)c1cn(C2CCCCC2)cc(C(=O)NCCc2cccnc2)c1=O	.	.	.	51	.	.
CCOC(=O)c1c(C)oc2c1cc(NS(=O)(=O)c1ccc(Cl)c([N+](=O)[O-])c1)c1ccccc12	.	.	.	.	/	/
O=C(O)CCCC[C@@H]1SC[C@@H]2NC(=O)N[C@@H]21	/	.	.	121.6	123.9	100.3
C=CCOc1ccc2c3c(c(=O)oc2c1C)CCC3	.	.	.	54.4	.	.
CCC(C)NC(=O)c1cc2c(=O)n(C)c3ccccc3c2n1C (stereo not given)	.	.	.	.	/	/
CCCC(=O)Nc1cccc(C(=O)NCC(C)C)c1	.	.	.	.	/	/
O=C(O)CC1c2ccccc2CCN1S(=O)(=O)c1ccccc1 (stereo not given)	.	.	.	.	/	/
Nc1c(C(=O)Nc2ccc(Cl)cc2)nnc2cc(-c3ccc(Cl)cc3)nn12	.	.	.	82.0	.	.
CCCNc1nc(Nc2ccccc2)c2cnn(C)c2n1	.	.	.	112	.	.
CCOc1ccc(OCC)c(S(=O)(=O)NCc2cccnc2)c1	.	.	.	56.5	.	.
COc1ccc(C)cc1NC(=O)CNCCN1CCOCC1	.	.	.	87	.	.
O=[N+]([O-])c1ccc(N2CCCc3ccccc32)c([N+](=O)[O-])c1	.	.	.	61	47	40
O=C(Nc1cccc(Cl)c1)c1cc(S(=O)(=O)NCc2ccccc2)ccc1F	.	.	.	.	/	/
Cc1cc(C(F)(F)F)c(C#N)c(SCC(=O)Nc2ccc(F)cc2)n1	.	.	.	.	/	/
COCCNc1ccc2ncc(-c3cccc(C(F)(F)F)c3)n2n1	.	.	.	65	.	.
N[C@H]1CCC[C@H](C(=O)Nc2cccc3c(=O)[nH]cnc23)C1	.	.	.	54.2	.	.
c1coc(CN2CCN(C3CCCCC3)CC2)c1	.	.	.	64.0	.	.
CCc1ccc(NC(=O)CSc2nnc(-c3ccncc3)n2CCCN(C)C)cc1	.	.	.	88	.	.
COc1ccc(CN2CCN(C/C=C/c3ccccc3)CC2)cc1	.	.	.	.	/	/
SMILES	TEAD-YAP block	FBW7 activator	GPR151 ag	MITF inh	MITF inh conf	AS interf ctr
O=C(CSc1ccc(-c2ccccn2)nn1)N1CCN(c2ccccc2)CC1	.	.	.	.	/	/
Cc1ccc(NC(=O)CN(C)CC(=O)Nc2ccccc2Oc2ccccc2)cc1	.	.	.	91.0	.	.
Cc1cc(C)nc(NC(N)=NCc2ccccc2)n1	.	.	.	.	/	/
COc1cccc(C(=O)N2CCN(Cc3ccc(OC)cc3OC)CC2)c1	.	.	.	52.6	.	.
Fc1ccc(OCCCn2cncn2)cc1	.	.	.	70.5	.	.
CC1CCN(CC(=O)Nc2ccc([N+](=O)[O-])cc2Br)CC1	.	.	.	.	/	/
CCOc1cc(/C=C2\C(=O)ON=C2C)cc(Br)c1OCC	.	.	.	.	/	/
Cc1ccccc1OCC(=O)Nc1ccc([N+](=O)[O-])cc1Cl	.	.	.	54	.	.
Cc1cccc2sc(NS(=O)(=O)c3ccccc3[N+](=O)[O-])nc12	.	.	.	.	/	/
CNC(=O)c1ccccc1Sc1cccc2cccc(C(=O)O)c12	.	.	.	.	/	/
O=S(=O)(/C=C/c1ccccc1)N1CCN(C/C=C/c2ccccc2)CC1	.	.	.	.	/	/
CCOc1ccc(OCCCN2CCN(C)CC2)cc1	.	.	.	79	.	.
CCOC(=O)C1CCN(C(=O)c2cc(OC)c(OC)c(OC)c2)CC1	.	.	.	.	/	/
c1cc(-n2cnc3c(Nc4ccc5c(c4)OCO5)nc(N4CCN(Cc5ccc6c(c5)OCO6)CC4)nc32)cs1	.	.	.	.	/	/
COc1ccc(C2C3=C(CC(C)(C)CC3=O)NC3=C2C(=O)CC(C)(C)C3)cc1OC	.	.	.	.	/	/
CCOc1ccccc1C1C(C(=O)OC2CCCC2)=C(C)NC2=C1C(=O)CC(c1cccs1)C2 (stereo not given)	.	.	.	.	/	/
CCOC(=O)NC(NC(=S)Nc1ccc(C(C)=O)cc1)C(Cl)(Cl)Cl (stereo not given)	.	.	.	.	/	/
CCC(=O)Nc1cccc(NC(=O)CSc2nc3cccnc3n2C2CCCCC2)c1	.	.	.	.	/	/
O=C(N/N=C/c1ccccc1Br)c1cccc2cc[nH]c12	.	.	.	.	/	/
CCOc1ccc(CCNC(=O)CSc2nnnn2-c2c(C)cc(C)cc2C)cc1OCC	.	.	.	.	/	/
COc1cccc(CN2CCN(Cc3ccccc3[N+](=O)[O-])CC2)c1OC	.	.	.	61	.	.
O=C(C1CCCN(Cc2ccncc2)C1)N1CCCCC1 (stereo not given)	.	.	.	103.5	.	.
CCOCc1ccc(O)c2ncccc12	88	.	.	98	82	101
O=S(=O)(c1ccc(F)cc1)N1CCN(Cc2cccc(Br)c2)CC1	.	.	.	60	.	.
COC(=O)C1=C(N)N(c2ccc(F)cc2)C2=C(C(=O)CCC2)C1c1cccnc1 (stereo not given)	.	.	.	.	/	/
SMILES	TEAD-YAP block	FBW7 activator	GPR151 ag	MITF inh	MITF inh conf	AS interf ctr
Cc1ccc(NC(=O)CN2CCCCCC2)cc1Br	.	.	.	.	/	/
O=C(Nc1ccc(Oc2cccnc2)cc1)C1CCN(Cc2ccc(F)cc2)CC1	.	.	.	.	/	/
COc1cc(CN2CCN(Cc3ccccc3C)CC2)cc(OC)c1OC	.	.	.	64	.	.
CCN(CC)S(=O)(=O)c1ccc(C(=O)N=c2sc3c4ccccc4ccc3n2C)cc1	.	.	.	.	/	/
Cc1cc(=O)n(C)c(=O)n1CCCCNCCO	.	.	.	72	.	.
CSc1ccc(CN2CCN(S(=O)(=O)c3ccccc3[N+](=O)[O-])CC2)cc1	.	.	.	57	.	.
C/C(=N\N1CCOCC1)c1ccc(-n2ccnc2)cc1	.	.	.	76.5	.	.
COc1ccc(Cl)cc1C(=O)NNC(=O)COc1ccc2c(C)cc(=O)oc2c1	.	.	.	64	.	.
COC(=O)CN(c1ccccn1)S(=O)(=O)c1ccccc1	.	.	.	61	.	.
CCCCN(Cc1ccco1)C(=O)C(=O)Nc1ccc2nc3n(c(=O)c2c1)CCCCC3	.	.	.	76	.	.
COCCCN1C(=S)NC2c3cc(Br)ccc3OC1(C)C2C (stereo not given)	.	.	.	.	/	/
